Inconclusive results are not listed. Calls of active or inactive are those of the source. How the source made its calls: active means hit-call score of the fitted dose curve at least 0.9, where 1 is the maximum; inconclusive means response in the unintended direction; inactive means score below 0.9.
target: Nucleoli Translocation, AR (gene 367) (UniProt P10275); test: UPITT_HCI_U2OS_AR_TIF2_Nucleoli_Antagonist: University of Pittsburgh U2OS Androgen Receptor-Transcriptional Intermediary Factor 2 (AR-TIF2) Antagonism High Content Imaging Assay for Nucleoli Translocation (AID 2283997)
Description: UPITT_AR_TIF2_PPIB is a cell-based, high-content imaging assay that uses U2OS, a human osteosarcoma cell line, expressing a human androgen receptor fused to red fluorescent protein and the coactivator TIF2 fused to green fluorescent protein. UPITT_HCI_U2OS_AR_TIF2_Nucleoli_Antagonist is one of four assay components measured from the UPITT_AR_TIF2_PPIB assay. It is designed to make measurements of red fluorescence localized in the nucleolar region of the cell nucleus as detected with high-content fluorescent imaging.Data from the assay component UPITT_HCI_U2OS_AR_TIF2_Nucleoli_Antagonist was analyzed into 1 assay endpoint. This assay endpoint, UPITT_HCI_U2OS_AR_TIF2_Nucleoli_Antagonist, was analyzed in the positive analysis fitting direction relative to DHT as the baseline of activity. Using a type of binding reporter, measures of receptor for loss-of-signal activity can be used to understand the binding at the pathway-level as it relates to the gene AR.
Daughter plates containing 2 uL of 10 mM compounds in DMSO were prepared and replicated from the 384-well Library of Pharmacologically Active Compounds (LOPAC) master plates using the Bravo outfitted with a 384-well transfer head. Aluminum adhesive plate seals were applied with an Abgene Seal-IT 100 (Rochester, NY) plate sealer, and the plates were stored at -20 C in a Matrical MatriMinistore (Spokane, WA) automated compound storage and retrieval system. For screening, LOPAC daughter plates were withdrawn from -20C storage, thawed to ambient temperature, centrifuged 1-2 min at 50 g, and the plate seals were removed before the transfer of 98 uL of serum-free tissue culture medium (SFM) into wells using the BioTek Microflo liquid handler (BioTek, Winooski, VT) to generate a 200 uM intermediate stock concentration of library compounds (2.0% DMSO). The diluted compounds were mixed by repeated aspiration and dispensation using a 384-well P30 dispensing head on the Evolution P3 (EP3) liquid handling platform (PerkinElmer, Waltham, MA) and then 5 uL of diluted compounds was transferred to the wells of assay plates. In the LOPAC screen, compounds were individually tested at a final concentration of 20 uM (0.2% DMSO). After the diluted compounds had been transferred from the daughter plates to the primary HCS assay plates, aluminum adhesive plate seals were applied and the diluted daughter plates were stored frozen at -20C. To confirm active compounds identified in the primary screen, we withdrew the LOPAC daughter plates containing the 200 uM intermediate concentration of library compounds (2.0% DMSO) from -20C storage, thawed them to ambient temperature, centrifuged them for 1-2 min at 50 g, and removed the plate seals. A work list was generated to direct the Multiprobe Janus liquid handling platform (PerkinElmer) to cherry pick 75 uL from the wells of the diluted daughter plates that were flagged active in the primary screen and to reformat these into a 384-well plate hit confirmation daughter plate. Five microliters of primary HCS active compounds was then transferred into triplicate wells of assay plates using a 384-well P30 dispensing head on the Evolution P3 (EP3) liquid handling platform (PerkinElmer). […] Daughter plates containing 2 uL of the serially diluted compounds in DMSO were prepared and replicated from the 384-well serial dilution master plates using the Bravo outfitted with a 384-well transfer head. Aluminum adhesive plate seals were applied and plates were stored at -20C. […] The ImageXpress Ultra (IXU) platform (Molecular Devices LLC, Sunnyvale, CA) and The ImageXpress Micro (IXM) platform were used for imaging.

Chain of Nucleoli Translocation, AR (gene 367) (P10275 whole entry, looked up, the tested form may be a part): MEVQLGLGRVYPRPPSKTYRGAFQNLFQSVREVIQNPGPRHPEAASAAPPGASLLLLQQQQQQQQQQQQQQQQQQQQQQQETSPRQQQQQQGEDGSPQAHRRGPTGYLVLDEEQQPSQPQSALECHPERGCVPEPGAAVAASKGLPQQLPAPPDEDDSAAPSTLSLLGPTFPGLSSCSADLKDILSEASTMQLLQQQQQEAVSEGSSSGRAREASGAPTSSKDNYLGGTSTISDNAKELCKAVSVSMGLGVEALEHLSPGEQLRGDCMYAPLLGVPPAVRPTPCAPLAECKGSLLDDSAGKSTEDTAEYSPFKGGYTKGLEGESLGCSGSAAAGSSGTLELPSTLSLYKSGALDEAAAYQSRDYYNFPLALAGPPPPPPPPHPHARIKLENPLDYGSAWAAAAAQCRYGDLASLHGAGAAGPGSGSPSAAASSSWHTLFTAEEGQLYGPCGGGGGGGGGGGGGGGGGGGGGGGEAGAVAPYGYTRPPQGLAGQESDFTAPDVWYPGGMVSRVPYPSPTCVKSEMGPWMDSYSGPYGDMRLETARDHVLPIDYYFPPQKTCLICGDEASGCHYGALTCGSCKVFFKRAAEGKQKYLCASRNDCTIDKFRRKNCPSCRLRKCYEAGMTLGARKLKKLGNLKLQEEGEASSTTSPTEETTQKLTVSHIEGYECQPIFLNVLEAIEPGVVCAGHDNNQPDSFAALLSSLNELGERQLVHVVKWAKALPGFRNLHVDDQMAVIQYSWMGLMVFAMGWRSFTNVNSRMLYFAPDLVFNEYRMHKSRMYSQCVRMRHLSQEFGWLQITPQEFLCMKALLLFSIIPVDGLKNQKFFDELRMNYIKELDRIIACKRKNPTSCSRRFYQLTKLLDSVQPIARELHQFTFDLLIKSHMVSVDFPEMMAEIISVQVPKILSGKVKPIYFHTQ

Structure (SMILES)	AC50	outcome
CCCCOCN(C(=O)CCl)c1c(CC)cccc1CC	19 µM (active)	
COC(=O)N(C(=O)N1CO[C@@]2(C(=O)OC)Cc3cc(Cl)ccc3C2=N1)c1ccc(OC(F)(F)F)cc1		inactive
COC(=O)c1c(C(F)F)nc(C(F)(F)F)c(C2=NCCS2)c1CC(C)C		inactive
CCOP(=O)(OCC)Oc1nc(Cl)c(Cl)cc1Cl		inactive
Cc1cnc(C2=NC(C)(C(C)C)C(=O)N2)c(C(=O)O)c1 (stereo not drawn)		inactive
CC1(C)CCC(=Cc2ccc(Cl)cc2)C1(O)Cn1cncn1 (stereo not drawn)	2.9 µM (active)	
COCc1cnc(C2=NC(C)(C(C)C)C(=O)N2)c(C(=O)O)c1 (stereo not drawn)		inactive
Clc1cccc(C(Cl)(Cl)Cl)n1		inactive
CCOc1cc(C(C)(C)C)ccc1C1COC(c2c(F)cccc2F)=N1 (stereo not drawn)		inactive
CC(C)N1C(=O)N(c2ccccc2)CSC1=NC(C)(C)C		inactive
COc1ccc(-c2ccccc2)cc1NNC(=O)OC(C)C		inactive
COP(=S)(OC)SCn1nnc2ccccc2c1=O	31.4 µM (active)	
CCCCC(O)(Cn1cncn1)c1ccc(Cl)cc1Cl (stereo not drawn)	62.7 µM (active)	
